Potency and outcome data for 19 molecules are collected here from PubChem BioAssay (NCATS).

Inconclusive results are not listed. Activity calls are given as the source filed them. Unless noted, calls come from the whole dose curve; as a rule, active = well fitted curve in the direction sought with a large enough effect; inconclusive = small, poorly fitted or top-dose-only effect, or another doubt; inactive = no such curve, though single readings can be large; an effect the other way counts as inactive or inconclusive.

A short description of experiment [1]: qHTS for differential inhibitors of proliferation of Plasmodium falciparum line W2 (AID 1883).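 Note: potency is the fitted concentration of half-maximal effect; parasites grown with compound for 72 h before lysis and staining.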 Particulars: Potency: Plasmodium falciparum W2 proliferation inhibition.
Experiment [2] can be described thus: qHTS for differential inhibitors of proliferation of Plasmodium falciparum line HB3 (AID 1886).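 Note: potency is the fitted concentration of half-maximal effect; parasites grown with compound for 72 h before SYBR Green readout.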 The settings on record: Potency: Plasmodium falciparum HB3 proliferation inhibition. (In general: qHTS replaces the single test concentration by a dilution series.)
Experiment [3] deals with ATP-dependent DNA helicase Q1 (Homo sapiens) (UniProt P46063). Kind of experiment: qHTS Validation Assay for Inhibitors of RecQ-Like Dna Helicase 1 (RECQ1) (AID 2353). The gist of the method:
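RECQ1T1 50 nM; forked duplex (20 bp + 30-nt ss tails) 200 nM, ATP 2 mM final; pH 8.0, 2 mM MgCl2, 2.5 ug/ml poly(dI-dC); 15 min compound preincubation; discontinuous kinetic read over 2 h at RT.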

A short description of experiment [4]: High Content Imaging Cell-Based qHTS for Inhibitors of the mTORC1 Signaling Pathway in MEF (Tsc2-/-, p53-/-) Cells (AID 2666).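 Note: percent of cells scored positive for phospho-rpS6 Ser235/236 immunostaining by imaging.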 The essentials:
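MEF Tsc2-/- p53-/- (empty vector), DMEM/10% FBS; cpd 24 h 37 °C; PFA fix, Alexa-488 p-rpS6 S235/236 Ab, Hoechst; imaged; rapamycin-defined inhibition; % positive cells/well.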

In experiment [5] the target is Ubiquitin carboxyl-terminal hydrolase 2 (Homo sapiens) (UniProt O75604). Description: qHTS Validation Assay for Inhibitors of Ubiquitin-specific Protease USP2a Using CHOP2 as the Reporter (AID 463106). The essentials:
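Fluorescence read-out at Ex 485nm/Em 531nm after 60min RT, following addition of 25nM Ub-CHOP2 plus 25nM reporter substrate to USP2 core (10nM) pretreated 30min with compound. Data normalized to NEM full inhibition; concentration-response curves fitted.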

Experiment [6] has as its target Tumor susceptibility gene 101 protein (Homo sapiens) (UniProt Q99816). Kind of experiment: qHTS Validation Assay for Iinhibitors of HIV-1 Budding by Blocking the Interaction of PTAP/TSG101 (AID 485342; calls by dose curve). The gist of the method:
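Compound wells held the Tsg101 binding domain (10 uM) and a FITC-conjugated PTAP peptide (50 nM) in buffer at pH 7.5 containing 0.15 M NaCl and 0.01% Tween 20; polarization was recorded after 20 min, r.t.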

A short description of experiment [7]: qHTS Assay for Identification of Small Molecule Inducers of Hypoxia Response (AID 2120; active = well fitted curve in the direction sought with a large enough effect in the signal ratio, with a control signal flat, not every such curve was filed as active; the % refers to the signal ratio). The gist of the method:
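Reporter induction read as the CCF4 blue/green (460nm/530nm) emission ratio after 2.5 h dye loading at room temperature. ME-180 HRE-beta-lactamase cells received titrated compounds for 17 h at 37 degrees Celsius; AC50 values derived.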

Experiment [8] can be described thus: Cytometric Cell-Based qHTS for Inhibitors of the mTORC1 Signaling Pathway in MEF (Tsc2-/-, p53-/-) Cells (AID 2660).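 Note: percent of cells above a phospho-rpS6 to PI ratio cutoff in each well; series mostly up to about 38 µM.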 The essentials:
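Tsc2-/-, p53-/- MEFs (empty vector) exposed to compound 24 h at 37 C, fixed, stained with Alexa-488 anti-phospho-rpS6 Ser235/236 and propidium iodide. Acumen laser scanning; phospho-S6/PI ratio thresholded against 7.5 nM rapamycin, reported as % positive cells.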

A short description of experiment [9]: High Content Imaging Cell-Based qHTS for Inhibitors of the mTORC1 Signaling Pathway in MEF Cells (AID 2667).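 Note: Tsc2-/- p53-/- MEFs stably re-expressing wild-type Tsc2 exposed 24 h; series mostly up to about 38 µM.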 The gist of the method: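 Read-out is the share of phospho-rpS6-positive cells per well, from Hoechst-normalized Alexa-488 Ser235/236 staining imaged on IN Cell. Cells: WT Tsc2-expressing Tsc2-/-, p53-/- MEFs exposed to compound for 24 hrs.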
The nature of experiment [10]: Validation screen for small molecules that induce DNA re-replication in MCF 10A normal breast cells (AID 463097). Note: potency is the fitted concentration of half-maximal effect; nearly all actives have a fitted effect of over 60% in size. The gist of the method: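 Following 48 hr compound incubation (37 C, 5% CO2), MCF 10A cells receive Hoechst for 40 min at 37 C. Nuclei are then scanned (excitation 405 nm, emission 500-530 nm) for total fluorescence intensity.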
In experiment [11] the target is DNA polymerase III PolC-type (Bacillus subtilis (strain 168)) (UniProt P13267). Kind of experiment: qHTS Validation Assay for the Inhibitors of DNA Replication in Gram-Positive Bacteria (AID 485295).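 Note: reconstituted holoenzyme with PolC plus beta clamp SSB and primase; PicoGreen fluorescence of double-stranded DNA made on primed circular M13 template; series mostly up to about 57 µM.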 The essentials: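 Inhibition of DNA synthesis by the reconstituted PolC holoenzyme, monitored through PicoGreen staining of dsDNA formed from ssM13Gori, dNTPs and NTPs, with compound preincubation and room-temperature reaction.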

In experiment [12] the target is Beta-2 adrenergic receptor (Homo sapiens) (UniProt P07550). Description: qHTS validation assay of beta-arrestin-biased ligands of beta2-adrenergic receptor (AID 485366). The gist of the method:
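qHTS, Tango cells, 1500 cells/well, DMEM + 1% FBS. Cpd 18 hr at 37 degrees C. Luciferin/ATP/CoA detection mix, 15 min RT, luminescence read. %Activity from corrected signal; CRC fit, curve class.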

Experiment [13] can be described thus: Cytometry Cell-Based qHTS for Inhibitors of the mTORC1 Signaling Pathway in MEF cells (AID 2668).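 Note: Tsc2-/- p53-/- mouse embryonic fibroblasts stably re-expressing wild-type Tsc2; percent cells positive for phospho-rpS6 Ser235/236 relative to propidium iodide stain; series mostly up to about 38 µM.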 The essentials:
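In MEFs grown in DMEM + 10% FBS, a 24 hrs compound exposure preceded imaging of phospho-rpS6 Ser235/236 by laser-scanning cytometry.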

A short description of experiment [14]: qHTS Validation Assay to Find Inhibitors of Chronic Active B-Cell Receptor Signaling (AID 485345; active = well fitted curve in the direction sought with a large enough effect in the main read-out, with a control signal flat, not every such curve was filed as active). The essentials:
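TMD8 ABC-DLBCL cells stably carrying doxycycline-inducible IkappaBalpha–green luciferase fusion plus unfused red luciferase; compounds 46 uM to 3 nM, 4 h at 37C with doxycycline. Corrected green/red luminescence ratio normalized to 10 uM MG-132 and basal cell wells; curves fitted.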

Sequence of DNA polymerase III PolC-type (Bacillus subtilis (strain 168)) (P13267 whole entry, looked up): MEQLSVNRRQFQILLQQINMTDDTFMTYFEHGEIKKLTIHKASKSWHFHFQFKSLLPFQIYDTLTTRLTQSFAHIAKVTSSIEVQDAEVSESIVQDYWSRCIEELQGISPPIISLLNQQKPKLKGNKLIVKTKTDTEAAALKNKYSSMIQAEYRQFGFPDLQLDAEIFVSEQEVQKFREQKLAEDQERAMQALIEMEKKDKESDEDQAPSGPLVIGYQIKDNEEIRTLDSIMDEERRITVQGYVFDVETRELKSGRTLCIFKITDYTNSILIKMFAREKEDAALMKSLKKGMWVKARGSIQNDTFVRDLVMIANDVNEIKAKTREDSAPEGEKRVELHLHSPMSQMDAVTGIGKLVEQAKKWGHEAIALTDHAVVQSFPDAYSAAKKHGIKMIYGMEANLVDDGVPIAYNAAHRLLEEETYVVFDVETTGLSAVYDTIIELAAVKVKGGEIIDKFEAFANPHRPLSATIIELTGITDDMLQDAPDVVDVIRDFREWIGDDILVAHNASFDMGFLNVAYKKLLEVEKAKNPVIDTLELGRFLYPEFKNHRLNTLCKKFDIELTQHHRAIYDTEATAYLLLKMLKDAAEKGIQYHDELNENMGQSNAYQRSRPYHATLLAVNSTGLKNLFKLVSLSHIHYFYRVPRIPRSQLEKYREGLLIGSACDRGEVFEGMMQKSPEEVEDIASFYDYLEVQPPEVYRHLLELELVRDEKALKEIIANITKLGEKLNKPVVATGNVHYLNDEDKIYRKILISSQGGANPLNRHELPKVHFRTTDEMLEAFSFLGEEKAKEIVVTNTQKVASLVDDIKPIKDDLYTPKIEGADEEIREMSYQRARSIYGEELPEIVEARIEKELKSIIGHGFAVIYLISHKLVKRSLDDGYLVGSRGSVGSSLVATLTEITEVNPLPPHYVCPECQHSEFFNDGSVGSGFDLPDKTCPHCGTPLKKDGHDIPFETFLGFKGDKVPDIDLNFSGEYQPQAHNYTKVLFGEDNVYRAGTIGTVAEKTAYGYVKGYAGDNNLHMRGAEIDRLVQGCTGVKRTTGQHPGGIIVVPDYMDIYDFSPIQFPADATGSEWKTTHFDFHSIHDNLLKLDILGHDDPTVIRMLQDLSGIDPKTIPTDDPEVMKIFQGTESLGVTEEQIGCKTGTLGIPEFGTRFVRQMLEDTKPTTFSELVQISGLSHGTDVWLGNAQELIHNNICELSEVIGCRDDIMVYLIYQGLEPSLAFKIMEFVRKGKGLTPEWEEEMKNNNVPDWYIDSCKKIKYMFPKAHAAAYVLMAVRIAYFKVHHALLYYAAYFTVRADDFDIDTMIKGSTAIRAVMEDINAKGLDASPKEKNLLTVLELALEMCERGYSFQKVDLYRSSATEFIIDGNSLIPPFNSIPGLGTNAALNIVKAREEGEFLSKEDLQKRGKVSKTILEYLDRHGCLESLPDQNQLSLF
Sequence of Tumor susceptibility gene 101 protein (Homo sapiens) (Q99816 whole entry, looked up, the tested form may be a part): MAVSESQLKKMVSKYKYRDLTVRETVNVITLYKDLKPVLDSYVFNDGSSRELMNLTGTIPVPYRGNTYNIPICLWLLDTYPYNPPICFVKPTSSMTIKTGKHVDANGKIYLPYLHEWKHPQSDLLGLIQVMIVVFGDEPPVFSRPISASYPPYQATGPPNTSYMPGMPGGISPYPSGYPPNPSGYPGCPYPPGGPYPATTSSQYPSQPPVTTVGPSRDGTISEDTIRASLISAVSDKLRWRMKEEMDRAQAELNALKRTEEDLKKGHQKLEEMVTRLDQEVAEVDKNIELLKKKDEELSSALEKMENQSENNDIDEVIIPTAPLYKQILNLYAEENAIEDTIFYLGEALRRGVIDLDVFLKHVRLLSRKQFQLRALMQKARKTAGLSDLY
Sequence of Beta-2 adrenergic receptor (Homo sapiens) (P07550 whole entry, looked up): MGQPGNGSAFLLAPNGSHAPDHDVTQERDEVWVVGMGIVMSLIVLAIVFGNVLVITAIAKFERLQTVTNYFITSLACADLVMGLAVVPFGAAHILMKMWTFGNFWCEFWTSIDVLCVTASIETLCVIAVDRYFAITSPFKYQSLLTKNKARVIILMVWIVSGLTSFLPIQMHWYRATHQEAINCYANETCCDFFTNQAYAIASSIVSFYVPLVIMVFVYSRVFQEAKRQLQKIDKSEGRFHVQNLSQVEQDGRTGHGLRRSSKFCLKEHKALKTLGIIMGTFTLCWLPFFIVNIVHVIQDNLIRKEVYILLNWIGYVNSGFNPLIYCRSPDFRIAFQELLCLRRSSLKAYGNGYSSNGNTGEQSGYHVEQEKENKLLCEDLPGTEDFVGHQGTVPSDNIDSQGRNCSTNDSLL
Sequence of Ubiquitin carboxyl-terminal hydrolase 2 (Homo sapiens) (O75604 whole entry, looked up): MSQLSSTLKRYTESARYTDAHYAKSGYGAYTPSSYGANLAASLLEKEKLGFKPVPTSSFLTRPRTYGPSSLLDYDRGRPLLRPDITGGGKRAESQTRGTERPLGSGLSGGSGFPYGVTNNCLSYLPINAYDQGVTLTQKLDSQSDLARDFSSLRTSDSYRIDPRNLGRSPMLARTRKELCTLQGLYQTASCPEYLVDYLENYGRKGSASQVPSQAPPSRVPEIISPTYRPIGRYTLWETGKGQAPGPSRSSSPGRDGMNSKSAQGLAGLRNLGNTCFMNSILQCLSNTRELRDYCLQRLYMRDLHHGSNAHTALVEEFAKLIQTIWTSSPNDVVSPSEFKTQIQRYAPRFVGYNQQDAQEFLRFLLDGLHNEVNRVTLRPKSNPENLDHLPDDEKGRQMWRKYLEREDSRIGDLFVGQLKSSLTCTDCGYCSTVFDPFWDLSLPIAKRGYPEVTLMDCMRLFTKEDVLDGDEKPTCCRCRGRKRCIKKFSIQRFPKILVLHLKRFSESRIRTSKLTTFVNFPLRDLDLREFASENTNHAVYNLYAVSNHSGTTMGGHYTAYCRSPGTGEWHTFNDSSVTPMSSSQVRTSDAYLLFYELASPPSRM
Sequence of ATP-dependent DNA helicase Q1 (Homo sapiens) (P46063 whole entry, looked up): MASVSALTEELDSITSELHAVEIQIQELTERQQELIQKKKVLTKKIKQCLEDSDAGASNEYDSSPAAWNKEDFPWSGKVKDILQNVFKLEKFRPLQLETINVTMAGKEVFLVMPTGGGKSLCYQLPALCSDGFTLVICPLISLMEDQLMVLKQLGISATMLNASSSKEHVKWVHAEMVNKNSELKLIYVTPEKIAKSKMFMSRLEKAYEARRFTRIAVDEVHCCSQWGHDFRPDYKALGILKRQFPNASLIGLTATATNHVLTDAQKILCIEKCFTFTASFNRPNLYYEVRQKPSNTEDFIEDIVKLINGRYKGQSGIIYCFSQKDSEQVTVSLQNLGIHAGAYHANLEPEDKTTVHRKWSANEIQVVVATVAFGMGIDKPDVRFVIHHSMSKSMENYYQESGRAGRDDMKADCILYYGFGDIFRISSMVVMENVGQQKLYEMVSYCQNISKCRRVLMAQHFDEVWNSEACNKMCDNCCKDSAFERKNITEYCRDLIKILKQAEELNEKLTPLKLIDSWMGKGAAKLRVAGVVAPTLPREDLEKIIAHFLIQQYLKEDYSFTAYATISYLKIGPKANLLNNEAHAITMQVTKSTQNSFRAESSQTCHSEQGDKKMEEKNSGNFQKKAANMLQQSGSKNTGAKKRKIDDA

Take `N#C/C(=C\c1ccc(O)c(O)c1)C(=O)NCCCc1ccccc1`: the Potency in experiment [1] was 7.08 µM (active); in experiment [2] it was 12.6 µM (active). Further, the Potency entry in experiment [3], in experiment [4] and in experiment [5] was “inactive” throughout. In addition, in [6], the result was inactive.

With `O=c1cc(-c2ccccc2)oc2ccccc12`, the result in [7] was inactive.

In the case of `N#C/C(=C\c1ccc(O)c(O)c1)C(=O)NCc1ccccc1`, the Potency in experiment [1] is 11.2 µM (active); in experiment [2], 11.2 µM (active); in experiment [10] it was 8.91 µM (active). Further, the Potency result in experiment [3], in experiment [4], in experiment [9], in [5] and in experiment [11] was “inactive” in each case. Moreover, the molecule was classed as inactive in [8], in [6] and in experiment [12].

In the case of `CCCCCCCCCCCCCCCCCC(=O)O`, the outcome in [7] was inactive.

For the molecule `CN1CC(=O)N/C1=N/C(=O)Nc1cccc(Cl)c1`, the outcome in experiment [8], in experiment [6], in experiment [14] and in [12] was inactive. Moreover, the Potency entry in experiment [4], in [9], in experiment [13], in [5] and in experiment [11] was “inactive” in each case.

On to `O=C(c1ccc(OCCCc2cnc[nH]2)cc1)C1CC1`, for which the molecule was called inactive in [8], in experiment [6] and in experiment [14]. Moreover, the Potency result in experiment [4], in experiment [9], in experiment [13] and in experiment [5] was “inactive” throughout.

As for `Nc1ncnc2c1ncn2[C@@H]1O[C@H](COP(=O)(O)CP(=O)(O)OP(=O)(O)O)[C@@H](O)[C@H]1O`, the outcome in experiment [8], in experiment [6], in experiment [14] and in experiment [12] was inactive. Also, the Potency result in [4], in experiment [9], in experiment [13], in experiment [5] and in experiment [11] was “inactive” throughout.

As for `NC(=S)NCCC[C@H](N)C(=O)O`, the molecule was called inactive in [8], in experiment [6], in experiment [14] and in experiment [12]. Further, the Potency result in [4], in [9], in experiment [13], in experiment [5] and in [11] was “inactive” each time.

`O=[N+]([O-])c1ccc(CSc2ncnc3c2ncn3[C@@H]2O[C@H](CO)[C@@H](O)[C@H]2O)cc1`: the call in experiment [8], in experiment [6] and in experiment [12] was inactive. The Potency entry in [4], in experiment [9], in [13] and in experiment [5] was “inactive” throughout.

For the molecule `CCC1C(=O)OCC1Cc1cncn1C` (centres undefined), the outcome in experiment [8], in experiment [6], in experiment [14] and in experiment [12] was inactive. In addition, the Potency entry in experiment [4], in experiment [9], in experiment [13], in experiment [5] and in experiment [11] was “inactive” in each case.

Consider `Cc1nc2sccn2c(=O)c1CCN1CCC(=C(c2ccccc2)c2ccc(F)cc2)CC1`, for which the result in experiment [8], in experiment [6], in experiment [14] and in experiment [12] was inactive. For the same molecule, the Potency entry in [4], in [9], in [13] and in [5] was “inactive” throughout.

For `CNC(=O)[C@H]1O[C@@H](n2cnc3c(NCc4cccc(I)c4)ncnc32)[C@H](O)[C@@H]1O`, the molecule was classed as inactive in [8], in [6] and in experiment [12]. For the same molecule, the Potency result in experiment [4], in [9], in experiment [13], in experiment [5] and in experiment [11] was “inactive” in each case.

Turning to `CO/N=C(\C(=O)N[C@@H]1C(=O)N2C(C(=O)O)=C(COC(C)=O)CS[C@H]12)c1csc(N)n1`, the result in [8], in experiment [6], in experiment [14] and in experiment [12] was inactive. Besides, the Potency result in experiment [4], in [9], in experiment [13], in experiment [5] and in [11] was “inactive” in each case.

Turning to `NC(=S)c1ccc[n+]([C@@H]2O[C@@H](COP(=O)([O-])OP(=O)(O)OC[C@H]3O[C@@H](n4cnc5c(N)ncnc54)[C@H](OP(=O)(O)O)[C@@H]3O)C(O)C2O)c1` (some centres undefined), the call in [8] and in [6] was inactive. For the same molecule, the Potency entry in experiment [4], in experiment [13], in experiment [5] and in experiment [11] was “inactive” throughout.

Consider `O=C1NC(=O)/C(=C/c2ccc(-c3ccc(F)cc3O)o2)S1`, for which the result in experiment [8], in experiment [6] and in experiment [12] was inactive. Also, the Potency entry in experiment [4], in experiment [9], in experiment [13], in [5] and in [11] was “inactive” in each case.

In the case of `NC(=O)C1=CN(C2OC(COP(=O)(O)OP(=O)(O)OC[C@H]3O[C@@H](n4cnc5c(N)ncnc54)[C@H](OP(=O)(O)O)[C@@H]3O)C(O)C2O)C=CC1` (some centres undefined), the result in experiment [8], in experiment [6] and in experiment [12] was inactive. Besides, the Potency result in [4], in experiment [9], in experiment [13] and in experiment [5] was “inactive” in each case.

Consider `C[N+](C)(C)CCOP(=O)(O)OP(=O)([O-])OC[C@H]1O[C@@H](n2ccc(N)nc2=O)[C@H](O)[C@@H]1O`, for which the molecule was called inactive in [8], in experiment [6], in experiment [14] and in [12]. The Potency entry in experiment [4], in experiment [9], in experiment [13], in experiment [5] and in [11] was “inactive” each time.

Turning to `Nc1nc(Cl)nc2c1ncn2[C@@H]1O[C@H](CO)[C@@H](O)[C@H]1O`, the outcome in experiment [8], in [6] and in experiment [12] was inactive. Also, the Potency result in experiment [4], in experiment [9], in [13], in [5] and in experiment [11] was “inactive” throughout.

Consider `Nc1nc(Nc2ccccc2)nc2c1ncn2[C@@H]1O[C@H](CO)[C@@H](O)[C@H]1O`, for which the molecule was called inactive in experiment [8], in experiment [6] and in experiment [12]. The Potency entry in experiment [4], in [9], in [13] and in experiment [5] was “inactive” in each case.
